Holding throughout (experiment): PBM binding z-score (relative to random genomic background probes); higher = stronger binding; sequences stand for … in GC…GCGATTGACAGCGTAGAATGAAGG
The subject of experiment [1] is FXR:RXRa (NR concentration 270 nM, RXRa partner concentration 90 nM). The procedure, abridged: (§1)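 Each nuclear receptor dimer, without ligand, was incubated for 1 h on custom Agilent 4×180K protein-binding microarrays. Binding was detected with antibodies against each partner (one per run), and scanned fluorescence was regression-normalized. The binding z-scores are referenced to random human genomic background probes.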

The subject of experiment [2] is LXRa:RXRa (NR concentration 270 nM, RXRa partner concentration 90 nM). The procedure, abridged:
as §1

Experiment [3] concerns LXRa homodimer (NR concentration 270 nM). The method in brief: as §1
The subject of experiment [4] is LXRb:RXRa (NR concentration 270 nM, RXRa partner concentration 90 nM). The procedure, abridged:
as §1

The test system of experiment [5] is LXRb homodimer (NR concentration 270 nM). The procedure, abridged: as §1
Experiment [6] has as its system PPARa:RXRa (NR concentration 270 nM, RXRa partner concentration 90 nM). The method in brief: as §1
The test system of experiment [7] is PPARg:RXRa (NR concentration 180 nM, RXRa partner concentration 90 nM). The method in brief: as §1
The test system of experiment [8] is PPARg:RXRa 270nM:90nM, anti-RXR (NR concentration 270 nM, RXRa partner concentration 90 nM). The procedure, abridged: as §1
In experiment [9] the test system is PPARg:RXRa 30nM:10nM, anti-RXR (NR concentration 30 nM, RXRa partner concentration 10 nM). The method in brief: as §1
In experiment [10] the test system is PPARg:RXRa 90nM:30nM, anti-RXR (NR concentration 90 nM, RXRa partner concentration 30 nM). The procedure, abridged:
as §1

For experiment [11], the system named is PPARg:RXRa DBDmut IVT, anti-RXR (DBD mutation: RXRa K156A/R161A, NR concentration 270 nM, RXRa partner concentration 90 nM). The method in brief:
as §1

For experiment [12], the system named is PPARg:RXRa IVT, anti-PPARg (NR concentration 270 nM, RXRa partner concentration 90 nM). The procedure, abridged: as §1
Experiment [13] concerns PPARg DBDmut:RXRa IVT, anti-PPARg (DBD mutation: PPARg1 K132A/R137A, NR concentration 270 nM, RXRa partner concentration 90 nM). The procedure, abridged:
as §1

The test system of experiment [14] is PPARg DBDmut IVT, anti-PPARg (DBD mutation: PPARg1 K132A/R137A, NR concentration 270 nM). The procedure, abridged:
as §1

For experiment [15], the system named is PPARg homodimer (NR concentration 180 nM). The method in brief:
as §1

Experiment [16] concerns PXR:RXRa (NR concentration 270 nM, RXRa partner concentration 90 nM). The procedure, abridged: as §1
Experiment [17] relates to PXR homodimer (NR concentration 270 nM). The method in brief:
as §1

In experiment [18] the test system is RARa:RXR (NR concentration 270 nM, RXRa partner concentration 90 nM). The procedure, abridged: as §1
Experiment [19] concerns RARa homodimer (NR concentration 270 nM). The procedure, abridged: as §1
Experiment [20] has as its system RARb:RXRa (NR concentration 270 nM, RXRa partner concentration 90 nM). The method in brief: as §1

For the sequence TCATATAGGTAAACAGGTGAAAATCCGTAAGTTA, the PBM binding z-score in experiment [1] came to 1.24; in experiment [2], 1.11; in experiment [3] it was 0.438; in [4], 1.28; in experiment [5], 0.151; in experiment [6], 2.23. In addition, the PBM binding z-score in experiment [7] was 2.95; in experiment [8], 3.15; in [9] it was 4.38; in [10], 3.6; in [11], 4.38; in experiment [12], 4.3. Further, the PBM binding z-score amounted to 1.27 in experiment [13]; 0.925 in experiment [14]; 1.28 in experiment [15]; 1.18 in experiment [16]; 0.297 in [17]; 1.4 in [18]. Besides, the PBM binding z-score in experiment [19] was found to be 1.83; in experiment [20], 0.846.

Take TCGAGTAGGTAAGGGGCATTCAGAATGGCGTCGA: the PBM binding z-score was -0.106 in [1]; -0.02 in [2]; -0.436 in [3]; 0.42 in [4]; -0.693 in experiment [5]; 0.747 in experiment [6]. Besides, the PBM binding z-score in experiment [7] turned out to be 0.463; in [8] it was 1.71; in experiment [9] it was 1.19; in experiment [10] it was 1.41; in experiment [11], 1.59; in [12], 0.472. Also, the PBM binding z-score in experiment [13] was -0.991; in experiment [14] it was -1.03; in experiment [15], 0.148; in [16], -0.173; in [17], -0.537; in [18] it was -0.00481. The PBM binding z-score in experiment [19] is -0.369; in experiment [20], 0.496.

On to CGAACGAGGGAATGAGTTGATAGCAAATGCCGAT, for which the PBM binding z-score was -0.82 in experiment [1]; -0.749 in experiment [2]; -0.474 in [3]; -1.01 in [4]; -0.729 in experiment [5]; -1.17 in experiment [6]. Further, the PBM binding z-score in experiment [7] is 0.578; in experiment [8], -0.457; in experiment [9], -0.284; in experiment [10], -0.51; in experiment [11], -0.446; in experiment [12], -0.487. Besides, the PBM binding z-score in [13] is -0.561; in [14] it was 0.167; in [15], -0.451; in [16] it was -0.632; in experiment [17] it was -0.33; in experiment [18] it was -0.875. In addition, the results for the PBM binding z-score in experiment [19] and in experiment [20] were -0.143 and -0.567, respectively.

As for GATGCTAGGTCAGGTTGGTCAGCTAACGGGTACG, the PBM binding z-score in experiment [1] was 1.5; in experiment [2] it was 1.03; in experiment [3] it was -0.12; in experiment [4] it was 0.742; in experiment [5], 0.041; in experiment [6], 1.66. Further, the PBM binding z-score in [7] is 0.776; in [8], 0.805; in experiment [9], -0.511; in experiment [10] it was 0.0836; in experiment [11], 1.91; in experiment [12] it was 2.23. Further, the PBM binding z-score in experiment [13] was -0.346; in [14] it was -0.425; in [15], 1.67; in [16], 0.452; in experiment [17], 0.0675; in experiment [18], 0.755. Further, the figures for the PBM binding z-score in experiment [19] and in experiment [20] were -0.108 and 3.46, respectively.

As for TCGAGTAGGTTACCAAGGGGGCATTCAGCTTTCT, the PBM binding z-score in experiment [1] worked out at 1.44; in experiment [2], 4.34; in [3], 0.768; in [4], 4.55; in experiment [5], 6.02; in [6], 2.95. Besides, the PBM binding z-score in [7] is 1.48; in [8] it was 3.04; in [9], 2.18; in [10] it was 2.74; in [11] it was 3.32; in experiment [12] it was 4.07. The PBM binding z-score in [13] was 4.92; in [14], 5.1; in [15], 1.17; in experiment [16], 2.98; in [17], 0.477; in experiment [18] it was 2.6. Further, the PBM binding z-score in [19] is -0.167; in [20] it was 1.98.

In the case of ACTAGTTGGTCAACTGAGGTCACACACAATTCGG, the PBM binding z-score was found to be 4.03 in experiment [1]; 4.75 in experiment [2]; 3.24 in experiment [3]; 3.99 in experiment [4]; 0.711 in experiment [5]; 4.31 in [6]. In addition, the PBM binding z-score was determined as 3.06 in experiment [7]; 3.01 in experiment [8]; 0.826 in experiment [9]; 2.8 in experiment [10]; 2.42 in [11]; 3.75 in experiment [12]. For the same sequence, the PBM binding z-score in experiment [13] is 1.07; in experiment [14] it was 0.421; in experiment [15] it was 2.02; in [16] it was 6; in experiment [17], 1.2; in experiment [18], 4.59. Moreover, the PBM binding z-score turned out to be 1.19 in experiment [19] and 4.1 in [20].

The record behind these values is the supplement of paper PMC6555819.
